Measurements as given in PubChem BioAssay (Tox21).
Records with an inconclusive call do not appear. Where a call stands in place of a potency, no number is given. Unmarked numbers belong to inactive results. The source made the active and inactive calls. Calls follow the shape of the dose curve; as a rule, active = well fitted cell-killing curve with a large enough effect in the repeat runs; inconclusive = weak or mixed curves, or effect the other way; inactive = flat fitted curve, though single readings scatter.

Test: cAMP Responsive Elements (CRE) small molecule agonists, cell-based qHTS assay: qHTS cell viability counter screen (AID 2060914); also: nearly all actives have a fitted effect of over 50% in size
Conditions: CRE-bla HEK293T viability, CellTiter-Glo luminescence, 5 h; series mostly up to 92.4 µM
Outline: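 Cytotoxicity counter screen multiplexed with the CRE-bla reporter assay in HEK 293T cells: 3 h compound exposure at 37 °C, followed by CellTiter-Glo luminescence measured in the same wells.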

| SMILES | Potency | activity change, negative = cytotoxicity |
| --- | --- | --- |
| Nc1ccc(C(=O)Nc2ccccc2N)cc1 | inactive | – |
| CCCCCCCCN(C)C | inactive | – |
| COc1cccc(CCc2ccccc2OCC(CN(C)C)OC(=O)CCC(=O)O)c1 (stereo not drawn) | inactive | – |
| CCOC=C(C(=O)OCC)C(=O)OCC | inactive | – |
| CCC(=O)O[C@]1(C(=O)COC)[C@@H](C)C[C@H]2[C@@H]3CCC4=CC(=O)C=C[C@]4(C)C3(F)[C@@H](O)C[C@@]21C (stereo partly drawn) | inactive | – |
| O=c1[nH]c(=O)n([C@H]2O[C@H](CO)[C@@H](O)[C@@H]2O)cc1/C=C\Br | inactive | – |
| NC(=O)COCCN1CCN(C(c2ccccc2)c2ccc(Cl)cc2)CC1 (stereo not drawn) | inactive | – |
| CCCCCCCCCCl | inactive | – |
| CCCCCCCCCCCCCC=O | – | 15.9% [at 8.39 µM] |
| COc1cc(N)c(Cl)cc1C(=O)NC1CCN(Cc2ccccc2)CC1 | inactive | – |
| CCOC(=O)C1=NOC(c2ccccc2)(c2ccccc2)C1 | inactive | – |
| COc1ccc(CCO)cc1 | inactive | – |
| COc1cc2c(Nc3ccc(Br)cc3F)ncnc2cc1OCC1CCN(C)CC1 | inactive | – |
